High-throughput results from PubChem.
Sampled rows, rich in hits. Any-hit rate of the full collection: about 5.2%.
NadD block: inhibitors of Staphylococcus aureus NadD; hit rate 0.78% among 360,000; inhibition, % at 20 µM; purified NadD enzyme, colorimetric absorbance read-out; AID 602399; in the data active = inhibition above about 26%
NR3A LBD binder: NR3A (human) ligand-binding domain modulation. NR3A LBD differential scanning fluorimetry, Tm shift; 0% = protein alone, 100% = glycine-bound protein. Tm shift relative to glycine control, % at 25 µM. hit rate 2.5% among 340,000;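 active = melting temperature shift of at least 10% of the positive control shift, at one fixed dose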
SKN-1 block: blocks SKN-1 activity in C. elegans; C. elegans VP596 Pgst-4::GFP/RFP ratio, acrylamide-induced, 24 h; inhibition, % at 21.8 µM; hit rate 0.49% among 360,000; AID 624304;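 active = interference check ratio from 0.5 to 1.5 plus GFP to RFP signal ratio inhibition reaching or exceeding a fixed threshold, cut at about 30% in these data, passing the limit was not always enough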
SMARCA2 act: activators of SMARCA2 function. AID 652017. activation, % at 9.1 µM. MG213 cells, MMTV-luciferase reporter, dexamethasone, overnight. hit rate 1% among 370,000; in the data active = activation above about 7.8%;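 also: 0% = vehicle wells and 100% = reference activator wells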
Vif inh: inhibitors of HIV Vif; HEK293T cells, Vif self-association by quenched fluorescence, imaging, 24 h; inhibition, % at 7.49 µM; hit rate 0.35% among 340,000; AID 602346; in the data active = inhibition above about 50%, passing the limit was not always enough; inconclusive = no clear call, values can overlap the other calls; inactive = below about 31%
esBAF inh: inhibitors of esBAF chromatin remodeling in mouse ES cells; Bmi1-luciferase knock-in reporter, 24 h; 100% = twice the neutral-well signal; hit rate 2% among 350,000; AID 602393; reporter increase, % at 12.5 µM; in the data active = activation above about 40%; inconclusive = no clear call, values can overlap the other calls;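 also: 0% = median of the plate's neutral control wells and 100% = double that signal; a rise in the Bmi1 reporter signal indicates esBAF inhibition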
* = called active by the depositor; ? = inconclusive; / = no result shown.

SMILES | NadD block | NR3A LBD binder | SKN-1 block | SMARCA2 act | Vif inh | esBAF inh
Cc1ccc(NC(=O)c2cc(S(=O)(=O)NCCC3=CCCCC3)ccc2F)cc1F | -4.6 | 16.6* | 1.3 | -6.0 | -16.6 | /
O=C(Nc1nnc(Cc2ccc([N+](=O)[O-])cc2)s1)Nc1ccccc1F | 0.7 | -6.3 | 11.5 | -1.7 | 1.7 | /
O=C(CN1c2ccccc2Sc2ccccc21)NNC(=O)Nc1ccc(Cl)cc1 | 5.8 | 38.9* | 22.0 | -3.8 | 2.4 | /
CCCNC(=O)[C@@H]1[C@@H](CO)[C@@H]2Cn3c(ccc(C4=CCCCC4)c3=O)[C@H]1N2 | / | / | / | / | / | 2.3
C[C@H](CO)N1C[C@H](C)[C@H](CN(C)C(=O)Nc2ccc3c(c2)OCO3)OCCCC[C@H](C)Oc2ccc(NC(=O)NC3CCCCC3)cc2C1=O | / | / | / | / | / | 7.9
c1ccc2c(c1)Nc1cc3ccccc3cc1S2 | 16.7 | 1.1 | 3.1 | 4.1 | -1.5 | /
O=C(/C=C/c1ccccc1O)c1ccco1 | 2.3 | 23.1* | 1.6 | 1.8 | 9.8 | 20.2
Cc1ccc(N=C2NC(=O)/C(=C/C=C/c3ccco3)S2)cc1 | 34.2* | 1.5 | -1.4 | 6.5 | -3.4 | 13.8
CCOC(=O)C1(Cc2cccc(OC)c2)CCCN(C(=O)CSC)C1 (stereo not given) | -3.0 | 0.8 | 29.3 | 2.8 | -7.0 | 58.6*
Cc1ccc(-c2cc(O)cc3sc(=O)oc23)cc1C | -5.5 | 10.4* | -5.5 | -2.6 | -1.0 | 4.8
COc1ccc(-n2c(C)nc3cc(C(=O)NCc4ccco4)ccc32)cc1 | -4.0 | 8.1 | 41.4* | 0.4 | 23.8 | -3.7
CCC1=Nc2cc(C(=O)NCc3ccco3)ccc2Sc2ccc(C)cc21 | 5.2 | -11.1 | -3.4 | -2.5 | 56.9* | /
O=C(N/N=C/c1ccc(-c2cccc(C(F)(F)F)c2)o1)c1ccccc1O | 26.2 | 20.5* | 3.7 | 3.2 | 1.7 | /
O=C(C[C@@H]1C=C[C@H](NC(=O)c2ccncc2)[C@H](CO)O1)Nc1ccc(-c2ccccc2)cc1 | / | / | / | / | / | 6.8
O=C(Nc1nnc(C2CC2)s1)c1cc2ccccc2o1 | 4.1 | -0.9 | 12.3 | 2.0 | -2.1 | 46.1*
Cc1cccc(NC(=S)N(Cc2cccc(Br)c2)CC2CCC(C(=O)O)CC2)c1 (stereo not given) | 4.1 | 1.4 | -3.2 | -4.8 | 7.5 | -8.8
CC=Cc1ccc2n(c1=O)C[C@@H]1[C@@H](CO)[C@H](C(=O)NCc3ccccc3Cl)N(S(C)(=O)=O)[C@H]21 (mixture of isomers) | / | / | / | / | / | 2.0
COc1ccc(NC(=O)Nc2cccc3c2O[C@H](CN(C)C)[C@@H](C)CN([C@@H](C)CO)C3=O)cc1 | / | / | / | / | / | 19.5
COc1cc(/C=N/NC(=O)c2ccccc2O)ccc1OCC(=O)Nc1ccccc1 | 6.8 | 37.4* | 15.8 | 1.8 | 1.6 | 18.9
C[C@H](CO)N1C[C@H](C)[C@@H](CN(C)CC2CCCCC2)Oc2ccc(NC(=O)CCC(F)(F)F)cc2C1=O | / | / | / | / | / | -1.4
Cc1ccc(-c2ccc3c(c2)O[C@@H](CN(C)CC2CCCC2)[C@H](C)CN([C@@H](C)CO)S3(=O)=O)cc1 | / | / | / | / | / | -9.0
CCOC(=O)c1c(-c2ccccc2)cn2c(C)cc(C)nc12 | 4.4 | -1.1 | 10.5 | 6.5 | 1.6 | 62.8*
COCCCNC(=O)C1CCN(C(=O)c2oc3cc4sc(N(C)C)nc4cc3c2C)CC1 | -3.6 | 0.5 | -7.3 | 0.6 | 2.8 | 48.6*
O=C(CSc1ncn(-c2ccccc2)n1)Nc1ccc2c(c1)OCCO2 | -9.3 | 0.1 | -12.4 | -2.0 | 3.1 | -2.4
CC(=O)c1ccc(OCCCC(=O)Nc2ccc(S(=O)(=O)N3CCOCC3)cc2)cc1 | -3.6 | 22.1* | 14.2 | -3.0 | -10.2 | 4.5
SMILES | NadD block | NR3A LBD binder | SKN-1 block | SMARCA2 act | Vif inh | esBAF inh
Cc1ccc(O)c(-c2cc(C(=O)Nc3cccnc3)[nH]n2)c1 | -2.4 | 28.8* | -10.7 | 6.6 | 2.4 | 87.3*
CC(=O)N(C)C[C@@H]1Oc2ncc(C#C[C@@H](C)O)cc2C(=O)N([C@H](C)CO)C[C@H]1C | / | / | / | / | / | 8.0
CN1CCN(c2ccc(NC(=O)c3ccc(Oc4ccccc4)cc3)cc2)CC1 | -10.5 | -0.2 | 37.4* | -1.1 | 0.6 | 0.7
Cc1ccccc1C(=O)NNC1CC(=O)N(c2ccc3c(c2)OCCO3)C1=O (stereo not given) | -0.9 | -1.6 | 10.2 | -0.6 | -25.4 | /
CCCCN1C[C@@H](COCc2ccccc2)Oc2cccc(F)c2S1(=O)=O | / | / | / | 2.3 | / | /
CCOC(=O)c1[nH]c2ccc(Cl)cc2c1NC(=O)/C=C/c1ccc2c(c1)OCO2 | 14.3 | 21.6* | -10.5 | -0.4 | / | -2.8
Brc1ccccc1-n1nnc(-c2cnc3ccccc3c2)n1 | 4.5 | -31.3 | 20.5 | 5.7 | 3.2 | ?
Cc1ccc(N=Cc2sc(O)c3ccccc23)c(C)c1 | 5.5 | 0.8 | -18.1 | -1.0 | 4.1 | 74.4*
